ALR inh = blocks human ALR sulfhydryl oxidase activity. P55789. purified ALR, DTT oxidation, H2O2 HRP-luminol luminescence. inhibition, % (concentration not given with the values). 290,000 tested, 3.8% active. AID 485317;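 active means mean replicate inhibition above about 79%, with every replicate also reaching it, limit read from the data; inconclusive means only one of the two criteria met; inactive means mean below limit and not every replicate reaching it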
Target sequence (P55789 whole entry, looked up): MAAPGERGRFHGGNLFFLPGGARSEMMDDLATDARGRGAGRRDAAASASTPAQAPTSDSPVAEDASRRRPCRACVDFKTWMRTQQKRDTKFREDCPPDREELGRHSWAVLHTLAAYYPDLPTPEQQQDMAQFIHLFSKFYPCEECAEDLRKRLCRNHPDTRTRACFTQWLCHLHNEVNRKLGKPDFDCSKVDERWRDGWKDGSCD
Mot1-301 SUMO = blocks SUMOylation pathway, rescuing yeast Mot1-301 growth | 320,000 tested, 1% active | S. cerevisiae Mot1-301 growth rescue, ATP luminescence, 38.5C; percent above DMSO median, 100 means doubled | growth rescue, % at 18.8 µM;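 active means every valid replicate shows activation above 250% relative to neutral control wells; inactive means the rest, any valid replicate at or below 250%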;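 further: OY570 slx delta 5 strain wells were the positive control but not used for scaling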
CASP6 VEID inh = caspase-6 (human) enzyme inhibition; AID 686996; inhibition, % at 12.5 µM; purified caspase-6, Z-VEID-R110 cleavage fluorescence; P55212; 350,000 tested, 0.53% active;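 active means mean inhibition across replicates at least about 35%, with every replicate also reaching that limit, limit read from the data; inconclusive means only one of the two criteria met; inactive means neither criterion met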;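 further: 0% = median of neutral control wells and 100% = no fluorescence left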
Target sequence (P55212 24-179 limits assumed): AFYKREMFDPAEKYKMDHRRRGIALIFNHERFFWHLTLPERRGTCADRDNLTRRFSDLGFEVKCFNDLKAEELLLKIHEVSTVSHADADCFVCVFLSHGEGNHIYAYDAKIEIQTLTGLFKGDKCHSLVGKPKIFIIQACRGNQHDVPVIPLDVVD
Target sequence (P55212 194-293 limits assumed): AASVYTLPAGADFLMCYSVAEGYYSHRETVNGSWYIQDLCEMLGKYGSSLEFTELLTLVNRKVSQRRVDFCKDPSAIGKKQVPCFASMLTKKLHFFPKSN
NSD2 inh = inhibitors of human histone methyltransferase NSD2 | NSD2 peptide methylation, AlphaScreen, 120 min | inhibition, % at 12.5 µM | 310,000 tested, 0.54% active; in the data active means inhibition above about 50%
CDK5 inh = CDK5/p35 (human) kinase inhibition; Recombinant CDK5/p35, ADP-Glo luminescence, 60 min; inhibition, % at 10 µM; AID 488839; Q00535+Q15078; 330,000 tested, 0.01% active;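 active means highest replicate inhibition of at least 50% and at least 75% of replicates reaching 50%; inconclusive means only one of the two criteria met; inactive means both criteria failed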;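 further: plate controls were DMSO neutral control for no effect and GW8510 at 10 µM for full effect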
Glyco luc inh = blocks N-linked glycosylation in D54 reporter cells; 360,000 tested, 0.23% active; AID 588692; D54 ERlucT glycosylation luciferase reporter, 24 h; percent of 100 nM tunicamycin response; reporter increase, % at 12.5 µM;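 active means mean luciferase reporter signal, scaled so untreated is 0 and the glycosylation-blocking control 100, at or above a set limit in every replicate; inconclusive means mean reaches the limit but not every replicate does; inactive means mean below the limit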;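 further: luciferase carries N-glycosylation sites so blocking glycosylation raises the light; 0% = median of neutral control wells and 100% = median of 100 nM tunicamycin wells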
* hit, by the source's call; ? = inconclusive; nt = not tested or not shown. An excerpt weighted towards active compounds, which were near 3.9% of everything screened.

SMILES	ALR inh	Mot1-301 SUMO	CASP6 VEID inh	NSD2 inh	CDK5 inh	Glyco luc inh
Oc1cc(-c2ccncc2)cc2cccnc12	6	0	nt	nt	7	-12
CCc1ccc(NC(=O)/C(C#N)=C/c2ccncc2)cc1	?	0	-1	1	2	8
CC(Nc1ccc2c(c1)OCCO2)C(=O)Nc1ccc2c(c1)OCO2 (configuration not stated)	96*	137	-5	4	1	-4
CN(Cc1ccco1)c1ncnc2ccc(-c3ccoc3)cc12	4	15	39*	nt	0	-3
CCN(CC)c1ccc(/C=N/NC(=O)CNC(=O)c2ccc3c(c2)OCCO3)cc1	87*	183	2	7	-2	-2
C[C@H](CO)N1C[C@H](C)[C@@H](CN(C)Cc2ccccc2)Oc2ncc(C#CC3(O)CCCC3)cc2C1=O	nt	nt	2	nt	nt	nt
CC(C)(C)c1ccc(C(=O)NC(=S)NNC(=O)c2cccs2)cc1	98*	-1	nt	0	1	7
CN=c1scc(-c2cccs2)n1/N=C/c1ccc(O)c(O)c1O	99*	-21	24	5	-1	-11
Cn1cc(SCC(=O)NCC2CCCO2)c2ccccc21 (configuration not stated)	97*	-23	1	nt	0	1
Cc1nc(N2CCN(c3ccccc3)CC2)[nH]c(=O)c1C	97*	-15	-2	2	0	-1
Cc1ccc(S(=O)(=O)N(Cc2ccccc2)Cc2ccco2)cc1	1	49	nt	-2	0	-6
C[C@]1(O)CC(=O)C=C[C@H]1Nc1ccccc1	nt	nt	3	nt	0	44*
COc1cccc(CNc2ccc3[nH]c(=O)[nH]c3c2)c1OCc1ccccc1Cl	97*	-3	3	7	-1	-2
CC(=O)N1[C@@H]2c3ccc(-c4ccccc4)c(=O)n3C[C@@H]2[C@@H](CO)[C@@H]1C(=O)NCc1ccccc1Cl	nt	nt	0	nt	nt	nt
CCN(CC)C(=O)CSc1nc2ccsc2c(=O)n1CCCC(=O)NCCc1ccc(S(N)(=O)=O)cc1	0	14	2	3	0	2
CCN(CC)c1ccc(NC(=O)C2CC3CCC2C3)cc1 (configuration not stated)	99*	-7	nt	22	0	-1
Cc1c(O)nc(SCC(=O)Nc2ccc3c4c(cccc24)CC3)n(-c2ccccc2)c1=O	nt	-1	nt	2	-5	4
COc1ccc(N2CCN(C(=O)CCNS(=O)(=O)c3ccccc3)CC2)cc1	98*	169	-1	-1	-1	-1
COc1ccc(/C=C2\C(=N)N3N=C(CC(=O)N4CCCCC4)SC3=NC2=O)cc1	80*	-6	-1	2	-4	0
O=C(C[C@H]1C[C@@H]2c3cc(NC(=O)C4CCOCC4)ccc3O[C@@H]2[C@H](CO)O1)NCc1ccncc1	nt	nt	1	nt	nt	nt
COc1cccc(NC(=O)CSc2nc3c(sc4ccccc43)c(=O)n2CCN(C)C)c1	100*	nt	2	1	1	0
COc1ccc(S(=O)(=O)NCc2cccs2)cc1	2	14	nt	4	0	-2
CC(C)c1ccc(NC2CCCN(C(=O)CC3CCCC3)C2)cc1 (configuration not stated)	79*	42	0	22	0	0
O=C1c2ccccc2C(=O)N1/N=C/c1ccc(O)c(O)c1O	nt	nt	nt	nt	1	0
CSc1ccccc1NC(=O)CSc1nnc(CNC(=O)c2ccccc2F)n1C	-2	308*	0	2	0	0
SMILES	ALR inh	Mot1-301 SUMO	CASP6 VEID inh	NSD2 inh	CDK5 inh	Glyco luc inh
COCCNc1nc(-c2ccc(OC)cc2)c(-c2ccc(OC)cc2)s1	94*	-13	92*	-1	-1	-2
O=C(Nc1nnc(-c2ccc3c(c2)CCCC3)o1)c1ccc(Cl)cc1Cl	nt	17	1	nt	-1	1
COc1cccc(N2CCN(Cc3cccnc3)CC2)c1	91*	5	nt	2	2	-1
Cc1noc(C)c1CSCC(=O)Nc1nc(-c2ccc(F)c(F)c2)cs1	9	7	0	0	1	-6
Cc1cccc(NC(=O)CSCC(=O)Nc2ccccc2N2CCCC2)c1	99*	-6	-117	1	0	2
COc1ccc(NC2=C(NC(C)=O)C(=O)c3ccccc3C2=O)cc1	-29	1	12	13	2	4
COc1ccc(C(=O)/C=C\c2ccc(NC(=O)c3cccs3)cc2)cc1	9	-9	nt	0	-1	48*
O=C1C=C(O)c2cccc(O)c2C1=O	-21	19	77*	nt	0	4
Oc1ccc(N2CCN(C(c3cccnc3)c3nnnn3Cc3ccccc3)CC2)cc1 (configuration not stated)	99*	80	1	nt	3	-2
Cc1cccc(C)c1NC(=O)CSc1nnc(-c2ccco2)c(-c2ccco2)n1	99*	125	nt	nt	-10	1
O=C(NCC(c1ccco1)N1CCN(c2ccccc2)CC1)C1CCCCC1 (configuration not stated)	nt	nt	3	1	nt	0
Cc1cccc(N2CCN(C(=O)NC3CCCCC3)CC2C)c1 (configuration not stated)	88*	152	4	-2	-1	-2
Cc1noc(C)c1S(=O)(=O)Nc1ccc2c(c1)C(=O)N([C@H](C)CO)C[C@H](C)[C@@H](CN(C)Cc1ccncc1)O2	nt	nt	2	nt	nt	nt
CN(C)CCNC(=O)c1ccc2c(c1)NC(=O)c1ccccc1S2	0	336*	2	1	-1	-5
C[C@@H]1CN([C@H](C)CO)C(=O)c2cc(C3=CCCC3)cnc2O[C@@H]1CN(C)C(=O)c1ccc(F)cc1	nt	nt	-2	nt	nt	nt
CNC(=O)C[C@H]1CC[C@H]2[C@H](COc3ccc(NC(=O)c4ccccc4Cl)cc3C(=O)N2C)O1	nt	nt	-3	nt	nt	nt
Cc1cccn2c(=O)c3cc(C(=O)NCc4ccco4)c(=N)n(CCc4ccccc4)c3nc12	nt	nt	6	0	-1	53*
Oc1ccc(-c2[nH]ncc2-c2cnn(-c3ccccc3)c2)c(O)c1	98*	7	4	-2	1	-2
C[C@H](CO)N1C[C@H](C)[C@H](CN(C)Cc2ccc3c(c2)OCO3)Oc2ccc(NC(=O)Nc3cccc4ccccc34)cc2CC1=O	nt	nt	1	nt	nt	nt
CN1C(=O)c2cc(NC(=O)Nc3ccccc3)ccc2OC[C@H]2O[C@H](CC(=O)NC3CCC3)CC[C@@H]21	nt	nt	-1	nt	nt	nt
CN1C(=O)C(O)(CC(=O)/C=C/C=C/c2ccccc2)c2ccccc21 (configuration not stated)	90*	-7	nt	2	1	-2
COc1ccc(S(=O)(=O)N(C)C[C@@H]2Oc3c(NS(=O)(=O)c4cn(C)cn4)cccc3C(=O)N([C@H](C)CO)C[C@@H]2C)cc1	nt	nt	-1	nt	nt	nt
CCCc1cn(CC[C@H]2CC[C@H](NC(=O)C3CCOCC3)[C@@H](CO)O2)nn1	nt	nt	-1	nt	nt	nt
Cc1noc(C)c1NC(=O)Nc1cccc2c1O[C@@H](CN(C)C)[C@@H](C)CN([C@@H](C)CO)C2=O	nt	nt	-2	nt	nt	nt
CN(C)CCNc1cccc2sc3ccc(O)cc3c(=O)c12	nt	nt	-8	16	nt	107*
COC(=O)C[C@H]1c2cc(F)ccc2S(=O)(=O)N1c1ccc(N(C)C)cc1	99*	-12	-3	nt	0	-7

Screens deposited in PubChem by Broad Institute.
